PubChem BioAssay (EPA / NIEHS)
Activity calls are given as the source filed them. How the source made its calls: active means hit-call score of the fitted dose curve at least 0.9, where 1 is the maximum; inactive means score below 0.9.

read-out: Forkhead box O3 (FOXO3), FOXO3 (gene 2309); assay: LTEA_HepaRG_FOXO3: Life Technologies and Expression Analysis (LTEA) Assay for Forkhead box O3 (FOXO3) using HepaRG (AID 2283459); details: mRNA level, 48 h; actives raise or lower the signal
Description: LTEA_HepaRG is a cell based, multiplexed-readout assay that uses HepaRG, a human liver cell line, with measurements taken at 48 hours after chemical dosing on a 96-well plate.LTEA_HepaRG_FOXO3 is one of 102 assay component(s) measured in the LTEA HepaRG cell culture assay. It is a marker of Cell proliferation, survival, death.Data from the assay component LTEA_HepaRG_FOXO3 was analyzed into 1 endpoint. This assay endpoint, LTEA_HepaRG_FOXO3, was analyzed with bidirectional fitting relative to DMSO as the negative control and baseline of activity. Using a type of inducible reporter, measures of mRNA induction for gain or loss-of-signal activity can be used to understand regulation of transcription factor activity. To generalize the intended target to other relatable targets, this assay endpoint is annotated to the dna binding intended target family, where the subfamily is forkhead box protein.
A total of 1060 chemcials from the ToxCast library were tested in eight-point concentration-response experiments. Cell culture and cytotoxicity assays were conducted at Thermo Fisher Scientific's Custom Services facility (Madison, WI). A single lot of human HepaRG cells (Thermo Fisher Scientific, Frederick, MD) was used for the cell culture experiments. 96-well format collagen type I coated plates of human HepaRG cells were prepared using established methods. Briefly, cryopreserved HepaRG cells were thawed, plated at a density of approximately 100,000 cells/well in HepaRG Thaw, Plate, and General Purpose media (HPRG770, Thermo Fisher Scientific), and incubated for 48 hours. 0.5% DMSO was selected as vehicle control to balance the requisite need of DMSO in HepaRG cultures to maintain differentiation (for example, baseline metabolism, proportions of hepatocytes vs. cholangiocytes), while enabling further hepatic receptor pathway activation (for example, PXR and CAR) in response to chemical exposure. 48 hours after plating, the culture medium was replaced with HepaRG Serum-Free Incudtion Media. Cells were exposed to each test chemical in duplicate and maintained in CO2 incubators for another 48 hours. Chemical plates were thawed to room temperature and 200x concentrations of treatment groups were prepared. 8-point conentration-reponse curves were made with the highest exposure at 100 uM, followed by half-log dilutions, all in 0.5% DMSO. Each test plate contained variouse controls, induction positive controls (1mM phenobarbital), cytotoxicity positive controls ([…] aflatoxin B1), vehicle controls (0.5% DMSO), and total lysis controls (0.5% DMSO). Cell morphology images were taken using an Essen IncuCyte FLR automated microscope, with six 96-well plates imaged in about 24 minutes. Images were captured and exported and JPEG files. Spent culture media was transfered to black-well plates for the LDH assay, and remaining media was sorted at -80 C for later use. Cells were treated with RLT buffer and frozen until shipped for gene expression analysis. Total RNA was isolated from the cell suspension in 75 uL of Buffer RLT (Qiagen, Germantown, MD 20874) by Quintiles/Expression Analysis (Durham, NC) using a custom isolation procedure. Total RNA from each plate well was transferred to a preamplification plate. Fluidigm's 96.96 Dynamic ArrayTM (Fluidigm, Amsterdam, the Netherlands) technology was used for gene expression analyses by quantitative reverse transcription polymerase chain reaction (qRT-PCR, performed by Quintiles/Expression Analysis, Durham, NC)89. Standard TaqManTM Assays (Applied Biosystems/ThermoFisher Scientific, Foster City, CA) were used to assess the expression of 93 genes selected based on their selectivity and sensitivity to important hepatic receptors known to be modulated by environmental chemicals; importance in human hepatocyte functionality; and hepatotoxicity. […]

outcome, inactive:
COC(=O)c1c(Cl)c(Cl)c(C(=O)OC)c(Cl)c1Cl, CCn1nc(Cc2ccccc2)cc1C1CCN(C[C@H]2C[C@H](N(C)[C@@H](C(=O)O)C(C)C)C[C@@H]2c2cccc(F)c2)CC1, COc1ccc(/C=C/S(=O)(=O)NC(=O)c2ccc(C)cc2Cl)cc1, CC[C@H](C)C(=O)O[C@H]1C[C@@H](C)C=C2C=C[C@H](C)[C@H](CC[C@@H]3C[C@@H](O)CC(=O)O3)[C@H]21, CC(C)CCO, CC(C)=CCC/C(C)=C\CO, Cc1[nH]cnc1C[C@H]1CCc2c(C)c3ccccc3n2C1=O, CC(=O)c1ccc2c(c1)[C@H](NC(=O)c1ccc(F)cc1)[C@@H](O)C(C)(C)O2, Fc1ccccc1[C@@H](F)COC1CCC(Nc2ncnc3[nH]ncc23)CC1 (stereo not given in full), COC(=O)CC(=O)OC, CC(=O)OC[C@H]1O[C@@](COC(C)=O)(O[C@H]2O[C@H](COC(C)=O)[C@@H](OC(C)=O)[C@H](OC(C)=O)[C@H]2OC(C)=O)[C@@H](OC(C)=O)[C@@H]1OC(C)=O, COC(=O)c1ccccc1O, CCN(C(=O)c1cc(C)cc(OC[C@H](C)Nc2ccncc2)c1)C(C)C, NC(=O)NO, O=c1n(CC2CO2)c(=O)n(CC2CO2)c(=O)n1CC1CO1 (stereo not given), CN(C)c1ccc(Cc2ccc(N(C)C)cc2)cc1, CC(C)CC(C)(O)C#CC(C)(O)CC(C)C (stereo not given), C1N2CN3CN1CN(C2)C3, O=C(OC[C@H]1O[C@@H](OC(=O)c2cc(O)c(O)c(OC(=O)c3cc(O)c(O)c(O)c3)c2)[C@H](OC(=O)c2cc(O)c(O)c(OC(=O)c3cc(O)c(O)c(O)c3)c2)[C@@H](OC(=O)c2cc(O)c(O)c(OC(=O)c3cc(O)c(O)c(O)c3)c2)[C@@H]1OC(=O)c1cc(O)c(O)c(OC(=O)c2cc(O)c(O)c(O)c2)c1)c1cc(O)c(O)c(OC(=O)c2cc(O)c(O)c(O)c2)c1, CC(C)CCCCCCCOC(=O)CCCCC(=O)OCCCCCCCC(C)C, O=P(OC(CCl)CCl)(OC(CCl)CCl)OC(CCl)CCl, CCOCCOCCOCCO, Cc1ccc(C)c(O)c1, CCCCCCCCCCCCc1ccccc1, CC[C@H]1CC[C@H](NCc2cc3c(cc2OC)[C@H]2C[C@H]2C(=O)N3C)[C@H](c2ccccc2)N1, CCCCCCc1ccc(O)cc1O, On1ccccc1=S, CCOC(=O)CC(CC(=O)OCC)(OC(C)=O)C(=O)OCC, C=CC(=C)CCC=C(C)C, Cc1ccc(O)cc1, CC1(C)C(=O)N(Br)C(=O)N1Br, Nc1ccc(Nc2ccccc2)cc1, Nc1cccc(N)c1, CC(C)=CCC/C(C)=C/CO, CC(C)(O)c1coc(S(=O)(=O)NC(=O)Nc2c3c(cc4c2CCC4)CCC3)c1, CCCC(=O)OCC

AC50, active:
Cn1cnc([N+](=O)[O-])c1Sc1ncnc2nc[nH]c12 4.06 µM, CN(C)c1ccc(N=NS(=O)(=O)O)cc1 16.4 µM, CCCN(C1CCN(C(=O)C2CCNCC2)CC1)[C@@H]1CCc2ccc(OC)cc2C1 27.6 µM, CC(O)CN(CCN(CC(C)O)CC(C)O)CC(C)O (stereo not given) 12.4 µM
